Consider 104 compounds from PubChem BioAssay AID651812 (National Center for Advancing Translational Sciences (NCATS), 2012).

Out of some 2,100 compounds screened, about 650 (31%) were called active. Inconclusive results (about 16%) are left out. Calls come from the whole dose curve; as a rule, active = well fitted inhibition curve with a large enough effect; inconclusive = small, poorly fitted or top-dose-only effect; inactive = flat fitted curve, though single readings scatter. This is one part of the list. A call without a number means that no potency is given here.
Potency is the fitted concentration of half-maximal effect.

A short description of this test: qHTS for inhibitors of Vif-A3G interactions: Cherry picks. Note: nearly all actives have a fitted effect of over 80% in size. The following applies: HeLa A3G-eYFP + Vif (tagged APOBEC3G with the HIV-1 protein that degrades it), 24 h; Potency: eYFP fluorescence increase; series mostly up to 36.9 µM. Put shortly: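 Cherry-picked compounds tested at several concentrations on A3G-eYFP/Vif HeLa cells for 24 hours; loss of Vif-driven degradation read as eYFP fluorescence by cytometric plate imaging, 488 nm excitation, 500-530 nm emission.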
(In general: Quantitative high-throughput screening tests each substance at several concentrations.)
Take `Cc1cccc(C=Nc2ccccc2C(N)=O)c1`: the Potency result is “inactive”. On to `O=C(Cc1nc2ccccc2[nH]c1=O)c1ccc(Cl)cc1`, for which the Potency was 20.6 µM (active). `c1ccc(N=Nc2ccc3cccccc2-3)cc1`: the Potency result was “inactive”. Turning to `N#Cc1ccc(-c2cccnc2)nc1SCC(=O)c1ccccc1`, the Potency was 16.4 µM (active). For `Nc1c(C(=O)N/N=C/c2ccc(F)cc2)oc2nc(-c3ccccc3)cc(-c3ccco3)c12`, the Potency is 12.5 µM (active). Next, `O=C(/C(=C/c1ccc(Cl)cc1)c1nc2ccccc2[nH]1)c1cccs1`: “inactive”; `CCN(CC)c1ccc(/C=c2/sc3nnc(-c4ccccc4C)n3c2=O)cc1`: 25.9 µM (active). Take `COc1cc(C(=O)OCC(=O)Nc2ccc(N3CCOCC3)cc2)ccc1OCC(C)C`: the Potency result was “inactive”. In the case of `O=[N+]([O-])c1ccc(N/N=C/C=C/c2ccco2)cc1`, the Potency was 16.4 µM (active). As to `O=C(CCc1ccccc1)Nc1ccc(Cl)cn1`, the Potency result is “inactive”. As to `O=c1[nH]ncc2c3ccccc3n(Cc3cccc(Cl)c3)c12`, the Potency was 23.1 µM (active). In the case of `CCOC(=O)c1ccc(NC(=O)CSc2nc(-c3ccc(F)cc3)cc(C(F)(F)F)c2C#N)cc1`, the Potency was 20.6 µM (active). The value for `COc1cccc(Sc2ccccc2/C=N/NC(N)=O)c1` was “inactive”; that for `C[C@H]1CN([C@@H](C)CO)C(=O)Cc2cc(NC(=O)CCC(F)(F)F)ccc2O[C@H]1CN(C)S(=O)(=O)c1ccc(F)cc1` was “inactive”; that for `Cc1ccc(-c2csc(NC3OC(=O)c4ccccc43)n2)cc1` (centres undefined) was “inactive”.

Turning to `NNC(=O)c1oc2nc(-c3ccccc3)cc(-c3ccco3)c2c1N`, the Potency was 20.6 µM (active). Next, `Cc1ccc(NC(=O)Cn2ncc(Cl)c(Cl)c2=O)cc1S(=O)(=O)N1CCCCC1`: “inactive”.

For the compound `CCN(CC)c1ccc(NC(=O)c2ccc(=O)[nH]c2)cc1S(=O)(=O)Nc1ccccc1OC`, the Potency result was “inactive”. As to `O=[N+]([O-])c1ccccc1S(=O)(=O)Nc1ccc(-c2ccc(N3CCOCC3)nn2)cc1`, the Potency was 23.1 µM (active). For the compound `COc1ccc(NC(=O)c2ccc(NC(=O)C(C)C)cc2)c([N+](=O)[O-])c1`, the Potency is 10.3 µM (active). Next, `CC(NC(=S)Nc1cccc(C(F)(F)F)c1)C(C)(C)C` (centres undefined): “inactive”.

For the compound `C=CCN1C(=O)c2cccc3c(N4CCCCC4)ccc(c23)C1=O`, the Potency is 20.6 µM (active). Consider `CO/N=C\CC(=O)Nc1ccc(Cl)c(Cl)c1`, for which the Potency result is “inactive”. Next, `Cc1cccc(C)c1NC(=S)NC(C)CCc1ccccc1` (centres undefined): “inactive”; `CN(C)c1ccc(/C=C/c2cc(/C=C/c3ccc(N(C)C)cc3)c3ccccc3n2)cc1`: 6.51 µM (active); `COc1cc2nc(SCC(=O)NCc3ccco3)n(Cc3ccc(Cl)cc3)c(=O)c2cc1OC`: 5.8 µM (active). For the compound `O=C1/C(=C\c2cc([N+](=O)[O-])ccc2O)SC(=S)N1Cc1ccc(Cl)cc1`, the Potency was 18.4 µM (active). As for `Cc1ccc(Cn2nnc3c(=O)n(CC(=O)NCc4ccccc4)cnc32)cc1`, the Potency entry is “inactive”.

Take `CCCSc1nnc(N2C(=O)C(O)=C(C(=O)c3ccco3)C2c2ccccc2F)s1` (centres undefined): the Potency entry is “inactive”. For `CCN(CC)c1ccc(/C=C/C2=C3C=CC=CC3NC=C2)cc1` (centres undefined), the Potency was 18.4 µM (active). For `O=C1OC(Nc2nc(-c3ccc(F)cc3)cs2)c2ccccc21` (centres undefined), the Potency entry was “inactive”.

Regarding `Cc1cc(-c2nc(C)c(C(=O)NN)s2)no1`, the Potency entry is “inactive”. The value for `COc1ccc(OC)c(C2CC(=O)c3c([nH]c(C(=O)OCC4CCCO4)c3C)C2)c1` (centres undefined) was “inactive”. Next, `Cc1ccc(-c2cc(C(=O)N/N=C/C(Br)=C/c3ccccc3)n[nH]2)o1`: “inactive”. With `CCC(=O)NC(c1ccc(OC)cc1)c1c(O)ccc2ccccc12` (centres undefined), the Potency entry is “inactive”. Next, `CCOc1cccc(-n2nnnc2-c2ccc(OC)cc2)c1`: “inactive”; `Cc1ccc(Cl)cc1NC(=O)Nc1cn(CC(C)C)c(=O)c2ccccc12`: “inactive”; `Cc1ccc(NC(=S)Nc2ccccn2)c(C)c1`: “inactive”. Next, `O=C(OCC12CC3CC(CC(C3)C1)C2)c1ccc(NCc2cc(O)ccc2O)cc1`: “inactive”. On to `CC(=O)c1cccc(NC(=O)/C=C/c2ccc([N+](=O)[O-])s2)c1`, for which the Potency was 8.2 µM (active). In the case of `Cc1cc(N)cc(C)c1-c1c(Br)cc(N)cc1Br`, the Potency entry is “inactive”. Next, `COc1cc(C(=O)N/N=C/C2CC=CCC2)cc(OC)c1OC` (centres undefined): “inactive”; `COc1cc(OC)c(/C=C/c2ccc3ccccc3[n+]2C)c(OC)c1`: 10.3 µM (active). Next, `O=C(N/N=C/c1ccc2c(c1)OCO2)c1ccc2c(c1)OCCO2`: “inactive”; `CC1CC(C)(C)Nc2ccc(OC(=O)c3ccco3)cc21` (centres undefined): 20.6 µM (active); `N#CC1=C(N)Oc2cc(N)ccc2C1c1cccc(Br)c1` (centres undefined): “inactive”. The value for `N#Cc1c(Nc2ccccc2)[n+]([O-])c2ccc(Cl)cc2[n+]1[O-]` was “inactive”; that for `CCC(=Nc1ccccc1O)C1=C(O)CC(c2ccccc2)CC1=O` (centres undefined) was “inactive”. On to `COC(=O)[C@@]1(Cc2ccccc2)[C@@H]2C(=CC(=O)[C@H]2CC(=O)C(=O)N(C)C)CN1C(=O)c1ccccc1`, for which the Potency entry was “inactive”. For the compound `COc1ccc2nc(NC(=O)c3nc(S(=O)(=O)Cc4cccc(C)c4)ncc3Cl)sc2c1`, the Potency result is “inactive”. Next, `COc1ccccc1CCC(=O)Nc1ccc2c(c1)c(=O)n(C)n2-c1cccs1`: “inactive”; `CC(=Nc1ccccc1)C1=C(O)C(Cc2ccccc2)NC1=O` (centres undefined): “inactive”. For the compound `CC(C)COc1ccc(C(=O)N/C(=C/c2cccc([N+](=O)[O-])c2)C(=O)O)cc1`, the Potency entry was “inactive”. `O=C1c2cccc3c(N4CCCCC4)ccc(c23)C(=O)N1CCO`: the Potency is 17.7 µM (active). The value for `C[C@H](O)[C@@H]1CN2CCc3c([nH]c4ccccc34)[C@@H]2C[C@@H]1N(C)C(=O)c1ccco1` was “inactive”; that for `CCN(CC)c1ccc2cc(-c3nc4ccccc4n3C)c(=O)oc2c1` was 16.4 µM (active); that for `CC1(C(=O)NCc2cccs2)Cc2c(-c3ccc(C(N)=O)cc3)ccnc2O1` (centres undefined) was “inactive”. Next, `Cc1ccc(C(=O)NC2c3ccccc3-c3ccccc32)cc1`: “inactive”. Take `COc1cc(/C=C2\SC(=S)N(NC(=O)c3ccc(O)c(OC)c3)C2=O)ccc1O`: the Potency is 13 µM (active). As to `COc1cccc(OCc2nc3ncc(Br)cc3[nH]2)c1`, the Potency result is “inactive”. Consider `N#C/C(=C\c1cccc(O)c1)c1nc2ccccc2o1`, for which the Potency was 3.14 µM (active).

With `O=C1c2cccc3c([N+](=O)[O-])ccc(c23)C(=O)N1c1ccccn1`, the Potency is 5.8 µM (active). On to `CCOc1ccc(C2CC(c3c(O)c4ccccc4oc3=O)=NN2c2ccccc2)cc1OC` (centres undefined), for which the Potency was 14.6 µM (active). The value for `CCOC(=O)c1c(NC(=O)c2ccc(S(=O)(=O)N3CCC(C)CC3)cc2)sc2c1CCN(C)C2` was 18.4 µM (active); that for `CN(C)c1ccc(C=C2SC(=S)NC2=O)cc1` was 11.2 µM (active). Take `O=C(NC(=S)Nc1ccccc1N1CCCCC1)c1ccccc1`: the Potency entry was “inactive”. Next, `CCCCN(CCCC)c1ccc(/C=C/c2ccnc3ccccc23)cc1`: 16.4 µM (active). Take `CCCCOc1ccc(-c2nnn(CC(=O)NCc3ccco3)n2)cc1`: the Potency entry was “inactive”.

As for `Fc1ccc(-c2cnn3c(-c4cccs4)ccnc23)cc1`, the Potency is 12.5 µM (active). `Cc1c(C(=O)Nc2cnccn2)oc2ccccc12`: the Potency entry is “inactive”. The value for `Cc1cccc(CSc2cccc3cccnc23)c1` was “inactive”; that for `CCCCn1c(N)c(N(Cc2ccccc2OC)C(=O)c2ccc([N+](=O)[O-])s2)c(=O)[nH]c1=O` was “inactive”. The value for `CC(=O)Nc1ccc(-c2ccnc3c2CC(C(=O)Nc2cccc(N(C)C)c2)O3)cc1` (centres undefined) was “inactive”; that for `COc1ccc(-c2cc(-c3nnc(COC(=O)c4ccncc4)o3)c3ccccc3n2)cc1OC` was “inactive”; that for `CC1=NN(c2ccccc2)C(=O)/C1=C/C=C/c1ccccc1` was “inactive”. The value for `O=C(NCc1cccc(C(F)(F)F)c1)c1cccc2c1C(=O)c1ccc(N3CCC(Cc4ccccc4)CC3)cc1S2(=O)=O` was 18.4 µM (active); that for `Cc1ccc(C(=O)NC(=C(Cl)Cl)S(=O)(=O)c2ccccc2)cc1` was “inactive”; that for `O=C(N/N=C/c1cccc2ccccc12)c1n[nH]c2c1CCCC2` was “inactive”. As for `COc1ccc2nccc(/C=C/c3ccc(N(C)C)cc3)c2c1`, the Potency was 18.4 µM (active). Next, `CCSc1nnc(-c2sc3nnc(-c4ccccc4)c(-c4ccccc4)c3c2N)o1`: 10.3 µM (active); `CCN1/C(=C/C=C2/SC(=Nc3cccc4ncccc34)N(C)C2=O)Sc2ccccc21`: 16.4 µM (active). The value for `CCN1C(=S)SC(=O)C1=C1C=C(C)N(Cc2ccco2)C(C)=C1` was 14 µM (active). Next, `COc1cc(S(=O)(=O)Nc2ccccc2N2CCCCC2)ccc1NC(C)=O`: “inactive”; `CC(C)c1ccc(C(=O)NCCCNC(=O)c2cnccn2)cc1`: “inactive”; `CCN(CC)c1ccc(/C=N/NC(=O)c2ccco2)cc1`: “inactive”. Consider `COc1cccc2nccc(/C=C/c3ccc(N(C)C)cc3)c12`, for which the Potency was 20.6 µM (active). Regarding `Cc1ccc(S(=O)(=O)Nc2cc(-c3nn(C)c(=O)c4ccccc34)ccc2N2CCOCC2)cc1`, the Potency result is “inactive”. Next, `COc1ccc(C(=O)N/N=C/c2ccccc2OC(=O)c2ccccc2)cc1`: “inactive”. With `Cc1cc(/C=C2\SC(=S)N(C)C2=O)c(C)n1-c1ccc(O)cc1`, the Potency was 20.6 µM (active). For `C/C(=N\NC(=O)c1cc(C)nc2ccccc12)c1ccncc1`, the Potency entry is “inactive”. Next, `COCCNC(=O)C(=O)Nc1ccc2c(c1)N(S(=O)(=O)c1cccs1)CCC2`: “inactive”; `CC(=O)n1c2ccccc2c2nc3ccccc3nc21`: 9.2 µM (active); `CCOC(=O)c1csc(NC(=O)c2cc(-c3ccccn3)nc3ccccc23)n1`: “inactive”. Consider `Cc1nnc(NC(=O)CSc2nc(C(C)C)nc3ccccc23)s1`, for which the Potency entry was “inactive”.

For the compound `COc1cc(/C=C(\C#N)c2nc3ccccc3[nH]2)ccc1OCc1ccccc1F`, the Potency is 18.4 µM (active). For `CCC1CC=CC2C1C(=O)N(Cc1ccccc1)C2c1ccoc1` (centres undefined), the Potency entry was “inactive”. As to `Cc1c(N2C(=O)/C(=C/c3ccc(N(C)C)cc3)N(C)C2=S)c(=O)n(-c2ccccc2)n1C`, the Potency is 18.4 µM (active). Next, `Cc1cc(C(=O)N/N=C/c2ccc(C)o2)c2ccccc2n1`: “inactive”; `COc1ccc(NS(=O)(=O)c2cc(NC(=O)c3ccc(=O)[nH]c3)ccc2N2CCCC2)cc1`: “inactive”. On to `COc1cc(C=C2C(=O)c3ccccc3C2=O)cc(OC)c1OC`, for which the Potency entry was “inactive”. The value for `CN(C)c1ccc(C2C=C(c3ccc(Cl)cc3OC(F)F)Nc3ncnn32)cc1` (centres undefined) was “inactive”. Next, `Cc1ccccc1NC(=O)c1ccc2c(c1)c(C)c(C)n2Cc1ccccc1`: “inactive”; `COc1ccc(NC(=O)/C(C#N)=C/C=C/c2ccco2)cc1`: “inactive”. The value for `CCOC(=O)N1C/C(=C\c2ccccc2)C(=O)/C(=C/c2ccccc2)C1` was “inactive”.
